Experimental data published in PubChem BioAssay.
Activity calls are given as the source filed them. Unless noted, how the calls were made is not given here.

Experiments:
[1] = system: Wnt5a (protein binding on small-molecule microarray); assay: small molecules binding Wnt5a protein – biophysical, small-molecule microarray, 635/667 nm fluorescence, primary screen (AID 1142); settings: 635 nm fluorescence, higher = more signal;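 further: fluorescence read at 667 nm with signal to noise per printed feature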
[2] = ATP-based viability of Huh7 replicon cells – cell-based, CellTiter-Glo luminescence, basal, 48 h, cytotoxicity control for HCV replication inhibitor project, primary screen (AID 1143); settings: higher = more signal, called active from +8 up or from −8 down;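 further: Huh7 hepatoma cells carrying a hepatitis C replication reporter with no stimulus; test concentration not given here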
[3] = Pseudomonas biofilm growth suppression – PAO1 strain, BacTiter-Glo luminescence, LB-PBS, primary screen (AID 1144); settings: P. aeruginosa PAO1 biofilm, 12 h, higher = more signal
[4] = basal CRE-LacZ reporter activity in PC12 – cell-based, unstimulated, primary screen (AID 1145); settings: no forskolin, luminescence, 4.5 h, higher = more signal, called active from +8 up or from −8 down
[5] = forskolin-driven CRE-LacZ activity in PC12 – cell-based, CRE-LacZ reporter, forskolin-stimulated, primary screen (AID 1146); settings: luminescence, 4.5 h, higher = more signal, called active from +8 up or from −8 down;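 further: PC12 cells with 6xCRE LacZ reporter stimulated by forskolin 10 µM; beta-galactosidase reporter signal reflecting CREB driven transcription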
[6] = target: Streptavidin (Streptomyces avidinii) (UniProt P22629); assay: compounds binding control protein streptavidin – biophysical, small-molecule microarray, 635/667 nm fluorescence, artefact control for SMM compound annotation, primary screen (AID 1147); settings: higher = more signal;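 further: signal reflects streptavidin binding to arrayed compounds as a control protein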
[7] = probe aInhba binding on compound microarray – biochemical, small-molecule microarray, 635/667 nm fluorescence, primary screen (AID 1148); settings: higher = more signal;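 further: score merges 667nm spot fluorescence with signal-to-noise for antibody binding to printed compounds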
Torsin-1A (Homo sapiens) [8] = target: Torsin-1A (Homo sapiens) (UniProt O14656); assay: TOR1A wild-type binding on microarray – cell lysate, small-molecule microarray, lysate, 635/667 nm, primary screen (AID 1149); settings: COS7 hTOR1A-WT lysate, 635 nm fluorescence, higher = more signal
Torsin-1A (Homo sapiens) [9] = target: Torsin-1A (Homo sapiens) (UniProt O14656); assay: torsin A mutant lysate binding on microarrays – cell lysate, small-molecule microarray, COS7 lysate, 635/667 nm fluorescence, primary screen (AID 1150); settings: COS7 hTOR1A mutant lysate, 635 nm fluorescence, higher = more signal;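 further: score pools 667 nm emission and signal to noise measuring lysate protein binding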
[10] = system: Sonic hedgehog protein (Shh); assay: Sonic hedgehog microarray binding compounds – biochemical, small-molecule microarray, 635/667 nm fluorescence, primary screen (AID 1151); settings: 635 nm fluorescence, higher = more signal;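 further: Shh protein binding to compounds spotted on small-molecule microarray slides; score combines spot fluorescence intensity with signal-to-noise across triplicate slides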
[11] = optical density shifts of acrAB sulA E. coli – strain DRC41, OD650, 48 h, E. coli filamentation inducer project, primary screen (AID 1152); settings: higher = more signal, called active from +8 up or from −8 down;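 further: E. coli MC1000 strain DRC41 lacking acrAB efflux pump and sulA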
[12] = probe aLefty1 binding on compound microarray – biochemical, small-molecule microarray, 635/667 nm fluorescence, primary screen (AID 1153); settings: higher = more signal;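 further: score merges spot fluorescence with signal-to-noise ratio from the scanned slide images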
[13] = plasmodial surface anion channel blockers, osmotic lysis – cell-based, P. falciparum Indochina, OD700, 1 h, primary screen (AID 1154); settings: P. falciparum Indochina infected RBC osmotic lysis, higher = more signal, called active from +8 up or from −8 down
[14] = plasmodial surface anion channel blockers, osmotic lysis – cell-based, P. falciparum Indochina, OD700, 2 h, primary screen (AID 1155);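 further: lysis reports solute entry through the parasite surface anion channel PSAC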; settings: P. falciparum Indochina infected erythrocytes, higher = more signal, called active from +8 up or from −8 down
[15] = changes in parasitized red cell lysis, either direction – P. falciparum Indochina, OD700, 3 h, PSAC antagonist project, primary screen (AID 1156); settings: P. falciparum-infected erythrocytes, osmotic lysis, higher = more signal, called active from +8 up or from −8 down
[16] = plasmodial surface anion channel blockers, osmotic lysis – cell-based, P. falciparum Indochina, OD700, 18 h, primary screen (AID 1157); settings: P. falciparum Indochina infected erythrocytes, osmotic lysis OD700, 18 h; higher = more signal, called active from +8 up or from −8 down
[17] = S6 kinase pathway phospho-S6 level changes – cell-based, A549, cytoblot, luminescence, serum-stimulated, primary screen (AID 1158); settings: 5 h, higher = more signal;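 further: serum-stimulated A549 lung adenocarcinoma cells; signal is phosphorylated S6 detected by cytoblot immunostaining with HRP secondary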
[18] = target: NADPH oxidase 2 (Homo sapiens) (UniProt P04839); assay: compounds shifting NOX2 Amplex Red fluorescence – cell-based, HEK293-NOX2, PMA-stimulated, NOX inhibitor project, primary screen (AID 1159); settings: 45 min, higher = more signal, called active from +8 up or from −8 down; further: test concentration not given here
[19] = target: NADPH oxidase 4 (Homo sapiens) (UniProt Q9NPH5); assay: compounds shifting NOX4 Amplex Red fluorescence – cell-based, HEK293-NOX4, tetracycline-induced, NOX inhibitor project, primary screen (AID 1160); settings: HEK293-NOX4, Amplex Red H2O2 fluorescence, 45 min; higher = more signal, called active from +8 up or from −8 down
[20] = target: NADPH oxidase 5 (Homo sapiens) (UniProt Q96PH1); assay: compounds shifting NOX5 Amplex Red fluorescence – cell-based, HEK293-NOX5, NOX inhibitor project, primary screen (AID 1161); settings: HEK293-NOX5, ionomycin, 45 min, higher = more signal
Sequence of NADPH oxidase 5 (Homo sapiens) (Q96PH1 whole entry, looked up): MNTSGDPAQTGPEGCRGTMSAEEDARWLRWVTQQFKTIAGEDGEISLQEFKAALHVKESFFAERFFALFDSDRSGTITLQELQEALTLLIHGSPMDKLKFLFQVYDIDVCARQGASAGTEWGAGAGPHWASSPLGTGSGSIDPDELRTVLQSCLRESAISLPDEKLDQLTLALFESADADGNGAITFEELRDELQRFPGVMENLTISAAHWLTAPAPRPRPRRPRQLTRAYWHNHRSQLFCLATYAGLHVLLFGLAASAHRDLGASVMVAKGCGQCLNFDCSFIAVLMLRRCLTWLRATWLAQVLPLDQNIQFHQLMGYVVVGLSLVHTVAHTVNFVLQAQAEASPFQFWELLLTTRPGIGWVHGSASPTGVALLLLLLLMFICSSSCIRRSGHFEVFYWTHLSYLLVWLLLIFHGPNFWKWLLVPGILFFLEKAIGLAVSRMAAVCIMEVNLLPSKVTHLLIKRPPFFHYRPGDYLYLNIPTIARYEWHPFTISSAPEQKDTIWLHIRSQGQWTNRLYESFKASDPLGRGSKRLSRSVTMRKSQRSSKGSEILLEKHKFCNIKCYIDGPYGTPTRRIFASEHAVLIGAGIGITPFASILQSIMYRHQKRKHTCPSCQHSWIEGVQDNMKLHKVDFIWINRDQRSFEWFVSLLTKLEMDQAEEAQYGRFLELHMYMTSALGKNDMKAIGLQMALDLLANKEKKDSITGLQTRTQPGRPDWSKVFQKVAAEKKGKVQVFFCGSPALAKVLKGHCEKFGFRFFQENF

Sequence of Torsin-1A (Homo sapiens) (O14656 whole entry, looked up): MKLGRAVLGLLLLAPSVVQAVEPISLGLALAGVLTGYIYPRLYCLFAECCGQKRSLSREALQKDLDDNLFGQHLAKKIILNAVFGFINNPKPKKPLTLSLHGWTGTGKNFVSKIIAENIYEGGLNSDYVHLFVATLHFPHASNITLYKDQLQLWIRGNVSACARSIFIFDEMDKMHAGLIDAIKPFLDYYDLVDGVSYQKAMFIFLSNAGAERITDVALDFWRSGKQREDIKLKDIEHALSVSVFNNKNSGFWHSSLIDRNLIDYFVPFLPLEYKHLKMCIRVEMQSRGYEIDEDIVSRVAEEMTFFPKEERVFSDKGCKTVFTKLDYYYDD
Sequence of NADPH oxidase 2 (Homo sapiens) (P04839 whole entry, looked up): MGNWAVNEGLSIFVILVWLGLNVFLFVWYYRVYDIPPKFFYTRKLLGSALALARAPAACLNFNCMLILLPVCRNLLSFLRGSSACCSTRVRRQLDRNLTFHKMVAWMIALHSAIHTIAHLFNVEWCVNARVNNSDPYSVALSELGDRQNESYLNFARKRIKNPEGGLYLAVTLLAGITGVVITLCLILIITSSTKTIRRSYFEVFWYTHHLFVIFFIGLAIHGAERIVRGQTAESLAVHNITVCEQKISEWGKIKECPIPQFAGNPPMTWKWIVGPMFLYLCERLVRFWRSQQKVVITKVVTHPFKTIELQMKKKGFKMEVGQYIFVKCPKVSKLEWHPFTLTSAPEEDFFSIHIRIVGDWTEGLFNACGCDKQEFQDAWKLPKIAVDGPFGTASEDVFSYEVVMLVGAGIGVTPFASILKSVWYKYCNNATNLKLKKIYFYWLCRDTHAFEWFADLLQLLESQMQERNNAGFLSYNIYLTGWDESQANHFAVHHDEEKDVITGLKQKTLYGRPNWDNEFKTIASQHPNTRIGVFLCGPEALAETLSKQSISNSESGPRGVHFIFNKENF
Sequence of NADPH oxidase 4 (Homo sapiens) (Q9NPH5 whole entry, looked up): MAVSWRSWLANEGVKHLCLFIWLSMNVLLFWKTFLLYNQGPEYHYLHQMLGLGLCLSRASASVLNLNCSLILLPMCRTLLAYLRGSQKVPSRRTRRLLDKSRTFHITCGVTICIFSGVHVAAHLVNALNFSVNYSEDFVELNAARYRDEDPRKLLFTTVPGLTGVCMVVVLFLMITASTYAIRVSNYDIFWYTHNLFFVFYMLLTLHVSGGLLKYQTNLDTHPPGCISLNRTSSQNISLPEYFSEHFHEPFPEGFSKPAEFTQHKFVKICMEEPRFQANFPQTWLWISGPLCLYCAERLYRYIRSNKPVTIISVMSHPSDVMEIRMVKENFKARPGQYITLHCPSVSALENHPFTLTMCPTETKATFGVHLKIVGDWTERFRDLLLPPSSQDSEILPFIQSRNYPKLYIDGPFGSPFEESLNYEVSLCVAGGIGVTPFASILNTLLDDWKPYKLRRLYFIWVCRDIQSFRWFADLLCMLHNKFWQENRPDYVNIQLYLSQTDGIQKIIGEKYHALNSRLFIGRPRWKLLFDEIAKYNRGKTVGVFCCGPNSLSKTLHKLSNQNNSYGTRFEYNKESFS
Sequence of Streptavidin (Streptomyces avidinii) (P22629 whole entry, looked up): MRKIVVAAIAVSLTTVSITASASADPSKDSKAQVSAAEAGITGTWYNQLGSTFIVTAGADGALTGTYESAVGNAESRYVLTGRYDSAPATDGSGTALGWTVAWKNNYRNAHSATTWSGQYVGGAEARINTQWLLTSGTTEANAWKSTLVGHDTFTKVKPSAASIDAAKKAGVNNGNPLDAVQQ

Structure (SMILES) | composite z-score [1] | z-score [2] | z-score [3] | z-score [4] | z-score [5] | composite z-score [6] | composite z-score [7] | composite z-score (Torsin-1A (Homo sapiens) [8]) | composite z-score (Torsin-1A (Homo sapiens) [9]) | composite z-score [10] | z-score [11] | composite z-score [12] | z-score [13] | z-score [14] | z-score [15] | z-score [16] | z-score [17] | z-score [18] | z-score [19] | z-score [20]
COCCOC(=O)N1C(=O)[C@@]2(c3cc(C#CC4=CCCCC4)ccc31)[C@H](c1ccccc1OCCO)N1[C@H](c3ccccc3)[C@H](c3ccccc3)OC(=O)[C@H]1[C@@H]2C(=O)N1CCCCCCC1 | 0.582 | -4.01 (inactive) | 0.727 (inactive) | -0.402 (inactive) | 0.207 (inactive) | 0.342 | -0.584 | 0.931 | 0.156 | 0.755 | -1.05 (inactive) | -0.999 | -0.606 (inactive) | 1.1 (inactive) | -0.56 (inactive) | 0.442 (inactive) | -0.56 | 0.962 (inactive) | -1.22 (inactive) | 0.545
C=CCC(OC(C)=O)[C@@H]1[C@@H](N(Cc2ccc(-c3cccc(C(F)(F)F)c3)o2)C(=O)c2ccc(C)cc2)c2cc(OCCCO)ccc2N1C(=O)c1ccc2ccccc2c1 (stereo not given in full) | 0.0344 | -0.478 (inactive) | -1.39 (inactive) | -0.519 (inactive) | 0.291 (inactive) | 0.203 | -0.024 | -0.361 | -0.0628 | 0.772 | 1.86 (inactive) | -0.147 | 2.37 (inactive) | -0.0931 (inactive) | 0.0854 (inactive) | -0.109 (inactive) | -0.494 | -0.401 (inactive) | 0.713 (inactive) | 1.79
